From PubChem
Rows were chosen to be rich in hits. Some 19% of all compounds tested hit in one or more screens of this group.
HT1080 IDH1KD tx: kills HT-1080 cells with IDH1 knockdown; HT-1080 IDH1 knockdown viability, ATP luminescence, 48 h; Potency, µM (highest dose often 46.1 µM), actives largely listed as cytotoxic; 360,000 tested, 2% active; AID 686971
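HT-1080-IDH1KD cells (IDH1 knocked down), 750/well in RPMI with 5% FBS, treated with compound 48 h at 37 degrees C. Viability by CellTiter-Glo luminescence, normalised to DMSO and no-cell wells; concentration-response curves classed.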
DT40 TDP1 CPT: DT40-hTDP1 cell growth loss with CPT; 420,000 tested, 12% active; chicken DT40 Tdp1-/-;hTDP1 cells + 20 nM CPT, ATP luminescence, 48 h; Potency, µM (top dose mostly 46.2 µM), most hits filed as inhibitors; further: nearly all actives have a fitted effect of over 55% in size
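Chicken DT40 Tdp1-/- cells complemented with human TDP1, 400 cells/well, exposed to compounds plus 20 nM camptothecin for at least 48 h at 37 C; viability read as ATP content by CellTiter-Glo luminescence.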
IL-1B inflam inh: inhibitors of inflammasome signaling (IL-1 beta secretion) | AID 743279 | THP-1 LPS/ATP IL-1B secretion, AlphaLISA, 16 h; active compounds read low | 360,000 tested, 4.7% active | activity change, % at 57.5 µM; in the data active means activity change below about -50%; inconclusive means mostly about -30% to -49%
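Secreted IL-1B measured by AlphaLISA bead assay after 16 h compound exposure of THP-1 cells; compounds (final up to 57.5 uM) added 1 h before LPS (250 ng/mL) and ATP (1.25 mM) stimulation; lower signal means less secretion.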
TDP1 cell noCPT: qHTS for Inhibitors of human tyrosyl-DNA phosphodiesterase 1 (TDP1): qHTS in cells in absence of CPT | DT40 Tdp1-/- hTDP1 cells, no CPT, ATP luminescence, 48 h | Potency, µM (highest dose often 46.2 µM), usual class: inhibitors | 420,000 tested, 15% active; further: nearly all actives have a fitted effect of over 55% in size
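DT40 Tdp1-/-;hTDP1 cells, no CPT (DMSO vehicle only), 400 cells/well; compounds pin-transferred; ≥48 hr, 37 °C; CellTiter-Glo 30 min RT dark, luminescence read.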
HT1080NT lethal: kills 2HG-producing HT-1080-NT fibrosarcoma cells; HT-1080-NT fibrosarcoma viability, CellTiter-Glo ATP luminescence, 48 h; Potency, µM (highest dose often 46.1 µM), actives largely listed as cytotoxic; 360,000 tested, 1.6% active;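 further: NT is the 2HG producing partner of a matched IDH1 knockdown line; nearly all actives have a fitted effect of over 55% in size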
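Read-out is CellTiter-Glo luminescence after 10 minutes at room temperature, following 48 hours' compound treatment of HT-1080-NT cells (750 cells/well, RPMI, 5% FBS, 37 degrees C).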
Hits are given with their value; n = inactive; u = inconclusive; x = no result shown; [ ] = dose if it differs, or a comment. Unless noted, the call rests on the fitted dose curve; in most records, active means well fitted curve in the direction sought with a large enough effect; inconclusive means small, poorly fitted or top-dose-only effect, or another doubt; inactive means no such curve, though single readings can be large; an effect the other way counts as inactive or inconclusive.

SMILES | HT1080 IDH1KD tx | DT40 TDP1 CPT | IL-1B inflam inh | TDP1 cell noCPT | HT1080NT lethal
COC(=O)c1nc2n(n1)C(c1cccc(Cl)c1)C1=C(CCCC1=O)N2 (stereo not given) | n | n | n | n | n
COc1ccc(O)c(/C=N/NC(=O)c2cccc(N3CCCC3=O)c2)c1 | u | 5.2µM | n | 3.3µM | u
Cc1cc(Nc2ccccc2Cl)c2ccccc2n1 | n | 23.1µM | -96.0 | 13µM | n
CC1=C(C(=O)Nc2ccccc2C)C(c2ccc(C)o2)C2=C(CCCC2=O)N1 (stereo not given) | n | n | n | n | u
CCOC(=O)C1(CCCc2ccccc2)CCN(C(=O)COC)CC1 | n | u | n | n | u
COc1cc2c(cc1OC)CN(C(=O)CN1CCN(S(=O)(=O)c3ccccc3Br)CC1)CC2 | n | u | n | 2.1µM | n
COc1ccccc1NC(=O)CSC(N)=O | n | u | u | 21µM | n
O=C(COc1ccc(C(=O)c2ccccc2)cc1)NC1CCCCC1 | n | n | n | n | n
c1ccc2c(c1)oc1c(NCCN3CCOCC3)ncnc12 | n | n | n | n | n
O=C(c1ccccc1)N1CCN(c2ccc([N+](=O)[O-])cc2-n2cccc2)CC1 | n | u | n | u | n
CCOC(=O)c1ccc2ncc(C(=O)OCC)c(Nc3ccc(N4CCOCC4)cc3)c2c1 | u | 10.3µM | n | 6.51µM | u
CCCCN(C(=O)c1cc(CC)c(C)s1)c1c(N)n(CCC)c(=O)[nH]c1=O | n | n | n | n | n
O=C1CC(SC2=NCCS2)C(=O)N1c1cccc(Cl)c1Cl (stereo not given) | n | n | n | n | n
C[C@H](CO)N1C[C@H](C)[C@@H](CN(C)S(=O)(=O)c2ccccc2)Oc2ccc(NC(=O)Nc3ccccc3)cc2C1=O | n | n | n | u | n
Cc1oc(-c2cccc(Cl)c2)nc1CN1CCC(C(=O)NCC2CCCO2)CC1 (stereo not given) | n | n | n | n | n
CCCn1c2ccccc2c2cnn(CC(=O)NC3CCN(Cc4ccccc4)CC3)c(=O)c21 | n | 16µM | u | u | n
Nc1nc(C(F)(F)F)c(Br)c(=O)n1N | n | n | n | n | n
COc1ccc(Nc2cc(C(=O)NCc3ccccc3)c3ccccc3n2)cc1OC | x | n | x | n | x
O=C(/C=C/c1cccs1)NC(=S)Nc1ccccc1 | n | u | -62 | u | n
CC(C)c1nc(N2CCOCC2)c(C#N)c2c1CCC2 | n | n | n | u | n
Cc1cccc(Nc2nc(N)c([N+](=O)[O-])c(N3CCN(C)CC3)n2)c1 | n | u | u | u | n
COc1ccc(C2NCCc3c2[nH]c2ccccc32)cc1CN1CCc2cc(OC)c(OC)cc2C1C (stereo not given) | u | u | n | 18.4µM | 18.4µM
Cc1ccc(NNC(=S)Nc2ccc(C(C)C)cc2)c(C)c1 | n | u | -108.5 | 16.4µM | n
COc1ccc(Cn2cc(CN3CC(N4CCN(Cc5ccccc5F)CC4)CS3(=O)=O)nn2)cc1 (stereo not given) | 23µM | u | n | 21µM | n
CN(CC(=O)NCCCc1ccccc1)Cc1ccc(Br)cc1 | n | u | n | u | u
SMILES | HT1080 IDH1KD tx | DT40 TDP1 CPT | IL-1B inflam inh | TDP1 cell noCPT | HT1080NT lethal
Cc1ccc(C(=O)CCNc2ccc(F)c(Cl)c2)o1 | n | 16µM | n | 16µM | n
Cc1ccc(C)c(N(CC(N)=O)S(C)(=O)=O)c1 | n | u | n | u | n
CN1CCN(c2ncc3c(n2)CCN(Cc2cc(Br)cs2)C3)CC1 | x | 16µM | x | u | x
O=[N+]([O-])c1ccc(-c2nnc(-c3ccccc3)c(NCCCO)n2)cc1 | n | 20.6µM | n | 16.4µM | n
COc1ccc(OC)c(C2C3=C(COC3=O)Nc3cc4c(cc32)OCO4)c1 (stereo not given) | 0.517µM | 0.164µM | n | 0.146µM | 0.651µM
COc1ccc(N(CC(=O)Nc2cc(C)cc(C)c2)S(=O)(=O)c2ccccc2[N+](=O)[O-])c(OC)c1 | n | u | n | n | n
Cc1ccccc1CN1c2ccccc2-c2nc(SCC(=O)Nc3cc(F)ccc3F)ncc2S1(=O)=O | x | u | x | 10µM | x
COc1cc(NC(=O)Cn2c(-c3ccccc3)cc(C(C)=O)c2C)cc(OC)c1 | x | 21µM | x | 16µM | x
CC(C)CCn1nnnc1C(c1ccc(N(C)C)cc1)N1CCN(C(=O)c2ccco2)CC1 (stereo not given) | n | n | -64.6 | n | n
Nc1ccc2cc3[nH]c4cc(N)ccc4c3nc2c1 | u | 2.9µM | -109 | 2.3µM | u
CC(=O)Nc1c(Cl)cnn(-c2ccccc2)c1=O | n | n | u | n | n
CCCC(=O)N(c1ccc2oc(=O)sc2c1)S(=O)(=O)c1cccs1 | n | u | n | u | u
Cc1ccc(NC(=O)COCC(=O)Nc2ccc(F)cc2)cc1 | n | 18µM | n | 21µM | n
N#Cc1cccc(-c2nc(Nc3ccncc3)c3ccccc3n2)c1 | x | 2.59µM | x | 2.91µM | x
CCOc1ccccc1CNC(=O)C1CCN(C(=O)N2CC(C)Oc3ccc(C)cc32)CC1 (stereo not given) | n | 21µM | n | u | n
Nc1ncnc2c1nc(Br)n2C1CC(O)C(CO)O1 (stereo not given) | x | n | x | n | x
COc1ccccc1N(C)S(=O)(=O)c1ccc(C(=O)N(C)Cc2cccc(F)c2)cc1 | n | 16µM | n | 16µM | n
CN=C1CC(C)(C)CC(=O)/C1=C(/O)CCC(=O)NC | n | n | n | n | n
O=C1NC(NS(=O)(=O)c2ccccc2)(C(F)(F)F)C(=O)N1Cc1ccccc1 (stereo not given) | n | n | n | n | n
Cc1cnc(C)c(Nc2nc(C(N)Cc3ccc(F)cc3)cs2)n1 (stereo not given) | u | 26µM | n | u | 21µM
CC(=O)NC(CC(=O)OC(C)C(=O)Nc1ncc(Cl)cc1Cl)c1ccccc1 (stereo not given) | n | n | n | n | n
CCOc1ccc(NC(=O)C2CCCN(S(=O)(=O)c3cccc4nonc34)C2)cc1 (stereo not given) | x | n | x | n | x
Fc1ccc(NC(=S)Nc2cccnc2)cc1Cl | n | u | n | 23.1µM | n
COc1ccccc1CNC(=O)c1cccn1-c1nnc(N2CCCCC2)s1 | x | n | x | n | x
CCOc1ccc2oc(=O)cc(C)c2c1 | n | n | n | n | n
CCCC[n+]1c(/C=C/c2ccc(N(C)C)cc2)sc2ccccc21 | x | 0.0251µM | x | 0.1µM | x
CCCn1c(SCC(=O)N2c3ccc(F)cc3CCC2C)nnc1-c1ccccn1 (stereo not given) | n | u | n | 20.6µM | n
Cc1c(C(=O)N2CCOCC2)sc(NC(=O)c2ccc([N+](=O)[O-])cc2)c1C#N | n | u | n | u | n
